According to PubChem BioAssay (NCATS):
Values without a mark were called inactive. The rule behind the calls is not given here.

Each compound was assayed on HIV-1 nucleocapsid protein NCp7 (binding to TG oligonucleotide) (assay: HIV Nucleocapsid (AID 346;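 note: potency is for inhibitors that block NC binding and lower polarization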)). Details: HIV-1 NC / fluorescein-TGTGTGTG probe, fluorescence polarization.
In short: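 HIV-1 NC (100 nM) binding to fluorescein-labelled ssDNA TG4xF (10 nM) in Hepes pH 7.5, 250mM NaCl, 1uM ZnCl2, TCEP and 2-mercaptoethanol; compounds pin-transferred, 1 hr room temperature, fluorescence polarization read on CCD imager.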
Potency is the fitted concentration of half-maximal effect.

Row | SMILES | Potency [µM]
1 | Clc1ccccc1-c1nccc(-n2ccnc2)n1 | > 20
2 | COCCn1c(=O)c(-c2cccc(C#N)c2)nc2cnc(N3CCN(C)CC3)nc21 | > 20
3 | COc1cccc(Nc2ncc3nc(-c4ccccc4)c(=O)n(C4CC4)c3n2)c1 | > 20
4 | COc1ccccc1-c1nccc(NCc2cccnc2)n1 | > 20
5 | Cc1ccccc1-c1nc(N2CCOCC2)c2ccccc2n1 | > 20
6 | c1ccc(C(c2ccccc2)N2CC3(CCNCC3)C2)cc1 | > 20
7 | COc1ccccc1CNc1nc(-c2ccc(N(C)C)cc2)nc2ccccc12 | > 20
8 | CC(C)NC(=O)N1CCC2(CC1)CCN(S(=O)(=O)c1ccccc1)CC2 | > 20
9 | CN(C)c1ccc(-c2nc(NC3CCNCC3)c3ccccc3n2)cc1 | > 20
10 | COc1ccccc1-c1ccc2ncnc(NCCN3CCOCC3)c2c1 | > 20
11 | Cc1cnc(CNc2cc(-c3cccc(C#N)c3)ncn2)cn1 | > 20
12 | Cc1noc(C)c1-c1cncnc1-n1ccnc1 | > 20
13 | O=C(c1cc(C(F)(F)F)cc(C(F)(F)F)c1)N1CCC2(CCN(Cc3ccncc3)CC2)CC1 | > 20
14 | CN1CCN(c2ncc3nc(-c4cccc(C#N)c4)c(=O)n(CCc4ccccc4)c3n2)CC1 | > 20
15 | COc1ccc2[nH]cc(CCNc3ccnc(-c4ccc5c(c4)OCO5)n3)c2c1 | > 20
16 | Cn1cccc1C(=O)N1CCC2(CC1)CCN(c1ccccn1)CC2 | > 20
17 | Cc1cccc(CNc2cc(-c3ccccc3C)ncn2)c1 | > 20
18 | O=C(c1csnn1)N1CCC2(CC1)CN(Cc1cc(C(F)(F)F)cc(C(F)(F)F)c1)C2 | > 20
19 | COc1ccc(C(=O)N2CCC[C@@]3(CCN(Cc4ccccc4)C3)C2)cc1 | > 20
20 | COc1ccc(-n2c(=O)c(-c3cccs3)nc3cnc(N(C)C)nc32)cc1 | > 4

Row | SMILES | Potency [µM]
21 | N#Cc1ccccc1-c1ccc2ncnc(NCc3cccs3)c2c1 | > 20
22 | CN1CCN(c2ncnc3ccc(-c4ccccc4Cl)cc23)CC1 | > 20
23 | COc1cccc(Cn2c(=O)cnc3cnc(OC)nc32)c1 | > 20
24 | Cc1nc2cnc(N3CCN(C)CC3)nc2n(C[C@H]2CCCO2)c1=O | > 20
25 | CNc1ncnc2ccc(-c3ccccc3CN(C)C)cc12 | > 20
26 | O=C(Nc1cccc(F)c1)N1CC2(CCN(C(=O)c3ccco3)CC2)C1 | > 20
27 | COc1ccc(Oc2ncc3nc(-c4cccs4)c(=O)n(-c4ccccc4)c3n2)cc1 | > 20
28 | COc1ccc2[nH]cc(CCNc3ncnc4ccc(-c5cccc(C#N)c5)cc34)c2c1 | > 20
29 | Clc1ccccc1-c1cncnc1NCCN1CCOCC1 | > 20
30 | N#CCCn1c(=O)c(-c2cccc(C#N)c2)nc2cnc(N3CCOCC3)nc21 | > 20
31 | O=c1c(-c2ccccc2)nc2cnc(N3CCOCC3)nc2n1C[C@H]1CCCO1 | > 20
32 | CC(=O)NCCNc1ncnc2ccc(-c3ccc4c(c3)OCO4)cc12 | > 20
33 | O=c1c(CCc2ccccc2)nc2cnc(Nc3ccccc3)nc2n1C[C@H]1CCCO1 | > 20
34 | COc1cccc(Cn2c(=O)c(-c3ccc(F)cc3)nc3cnc(N(C)C)nc32)c1 | > 20
35 | CC(=O)N1CCC2(CCCN(C(c3ccccc3)c3ccccc3)C2)CC1 | > 20
36 | COc1ccc(-n2c(=O)c(CCc3ccccc3)nc3cnc(N4CCNCC4)nc32)cc1 | > 20
37 | Cc1cnc(CNc2nc(-c3c(C)noc3C)nc3ccccc23)cn1 | > 20
38 | COCCn1c(=O)c(-c2ccc(OC)cc2)nc2cnc(OC)nc21 | > 20
39 | COCC(=O)N1CCC2(CCCN(c3ncccn3)C2)CC1 | > 20
